# Laboratory results as given in PubChem BioAssay AID686978 (National Center for Advancing Translational Sciences (NCATS), 2013).
# Among all 420,000 compounds or so, about 64,000 (15%) were called active. About 27% were inconclusive and are not listed. The list is a sample of the results. Unmarked numbers belong to inactive results. Calls follow the shape of the dose curve; as a rule, active = well fitted inhibition curve with a large enough effect; inconclusive = small, poorly fitted or top-dose-only effect; inactive = flat fitted curve, though single readings scatter.
# Test: qHTS for Inhibitors of human tyrosyl-DNA phosphodiesterase 1 (TDP1): qHTS in cells in absence of CPT; also: nearly all actives have a fitted effect of over 55% in size
# Conditions: DT40 Tdp1-/- hTDP1 cells, no CPT, ATP luminescence, 48 h; activity change, negative = growth inhibition: at 46.2 µM (top of the series)
# Summary of the method: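 Growth kinetics read by CellTiter-Glo luminescence after ≥48 hr at 37 °C. Cells: DT40 Tdp1-/- stably carrying human TDP1, 400 per well, compound exposure in the absence of CPT (DMSO vehicle).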
# % is scaled to controls: 0 for no effect and ±100 for the full control effect; potency is read from the fitted curve at half-maximal effect.
SMILES,"activity change, negative = growth inhibition [%]",Potency
Cc1cccc(N2CCN(C(=O)c3ccc(Nc4nc5ccccc5n5nnnc45)cc3)CC2)c1C,-10.5,–
C#CCOc1ccccc1/C=C1/C(=O)ON=C1C,–,14.6 µM (active)
O=C(NCC1CCCO1)c1ccc2ccccc2n1 (stereo not given),5.68,–
C=CCO/N=C(\C)c1c(O)c(C)c(-c2ccccc2)n(-c2ccccc2)c1=O,4.5,–
CN(C)NC(=O)C(NC(=O)c1ccc(N)cc1)C12CC3CC(CC(C3)C1)C2 (stereo not given),1.51,–
Cc1ccc(-n2nc3c(c2NC(=O)c2ccc4c(c2)OCO4)CSC3)c(C)c1,-6.86,–
CC(C)n1c(O)c(N=Nc2ccccn2)c2ccccc21,-8.18,–
CC(=O)O[C@H]1c2ccccc2-c2ccccc2[C@@H]1OC(C)=O,1.27,–
COc1ccc(-c2noc(COc3ccc(Cl)c(C)c3)n2)cc1,-29.5,–
O=C(CN1C(=O)COc2ccccc21)NCCN1CCc2ccccc2C1,4.11,–
COc1cccc(C(=O)Nc2cc3c(cc2Br)OCCCO3)c1,-42,–
O=c1c(-c2cccs2)nc2cnc(Oc3ccccc3)nc2n1-c1ccccc1,-6.07,–
Cc1ccc(-n2ncc3c(N4CCC(C(N)=O)CC4)ncnc32)cc1,20.4,–
O=C(NC1CC1)C1CCCN(C(=O)NC2CCCCC2)C1 (stereo not given),11.4,–
FC(F)(F)c1ccccc1-c1cc(NCc2ccccc2)ncn1,–,9.2 µM (active)
Nc1ncc(-c2cc3ccccc3oc2=O)s1,-14.1,–
CC(=O)Oc1cccc(N2C(=O)C3CC=C(Cl)CC3C2=O)c1 (stereo not given),-2.61,–
O=C(/C=C/Sc1ncn[nH]1)c1ccc(Cl)cc1,–,2.59 µM (active)
Cc1ccc(CSc2oc(-c3cccs3)nc2S(=O)(=O)c2ccc(C)cc2)cc1,–,5.17 µM (active)
Cc1ccc(O)c(CCc2ccccc2)n1,-26.2,–
CCc1c(-c2ccc(F)cc2)ncn1Cc1cccc(-c2ccccc2)c1,–,11.6 µM (active)
Cc1cc(C)n(C(=O)c2ccc(C)c(S(=O)(=O)N3CCOCC3)c2)n1,-0.443,–
O=C(Cc1ccc(Cl)cc1)NC1CCS(=O)(=O)C1 (stereo not given),12.7,–
COc1cc(/C=C/C(=O)OCC(=O)NCCCc2ccccc2)ccc1O,-15.4,–
Cc1cc(C)cc(NS(=O)(=O)c2ccc3[nH]cc(C(=O)N4CCCCC4)c(=O)c3c2)c1,-20,–
COCCCN1C(=O)c2ccc(C(=O)Nc3ccc(OC)cc3OC)cc2C1=O,3.04,–
O=C(NC(=O)N1CCSCC1)c1c(Cl)cccc1Cl,-12,–
CC(C)=CCCC1(C)C=Cc2c(ccc3c2[nH]c2cc(O)c(C)cc23)O1 (stereo not given),–,16.4 µM (active)

SMILES,"activity change, negative = growth inhibition [%]",Potency
CCOC(=O)N1CCC(NC(=O)C(NS(=O)(=O)c2ccc3c(c2)CCN3C(=O)CC)C(C)C)CC1 (stereo not given),-2.64,–
CN(C)c1ccc(NC(=O)CSc2n[nH]c(-c3ccco3)n2)cc1,-11.6,–
COc1cccc(C(=O)NCCS(=O)(=O)NCC2CCCO2)c1 (stereo not given),-6.41,–
CC(CCc1ccc(O)cc1)NCc1ccc(Cl)cc1Cl (stereo not given),–,18.4 µM (active)
Cc1c(O)cc(O)c2c(=O)c(-c3ccc(O)cc3)coc12,-10.6,–
CC1=NOC(=O)/C1=C\c1ccccc1,-19.8,–
OC(COc1ccccc1)Cn1cc(Br)cn1 (stereo not given),24,–
CC(=O)c1c(C)[nH]c(C(=O)NCCCN2CCCC2)c1C,5.85,–
COCCNc1ccnc(-c2cccc(NS(C)(=O)=O)c2)n1,-7.98,–
O=C(Cc1csc(Nc2nc(=S)[nH]c3ccccc23)n1)NCCCN1CCN(c2cccc(Cl)c2)CC1,–,9.2 µM (active)
COc1ccccc1OCCCn1c(-c2ccc(Cl)cc2)nc2ccccc2c1=O,6.13,–
COc1cc(OC)c(NC(=O)Cc2ccc(-n3c(C)nc4cccnc43)cc2)cc1Cl,–,14.6 µM (active)
Fc1ccccc1CCNc1nnnn1-c1ccccc1,-15.3,–
NNC(=O)C1CCCn2c1nc1sc3c(c1c2=O)CCCC3 (stereo not given),2.25,–
COc1ccc(OCc2ccc(-c3nc(C#N)c(N4CCN(c5ccccc5)CC4)o3)o2)cc1,-19,–
CCOCCCNC(=O)C(NC(=O)Cc1c[nH]c2ccccc12)c1ccc(OC)cc1 (stereo not given),-15,–
Cc1cc(OCC(=O)Nc2c(C)n(C)n(-c3ccccc3)c2=O)ccc1[N+](=O)[O-],1.98,–
CN(Cc1ccccc1)C(=O)C(=O)c1cn(CC(=O)N2CCCC2)c2ccccc12,-19.2,–
OCC(O)CN(c1ccccc1)c1ccccc1 (stereo not given),-27.7,–
COc1ccc2sc(-c3ccc(N(C)C)cc3)c(C#CCO)c2c1,–,18.4 µM (active)
O=C(NNS(=O)(=O)Cc1ccccc1)c1ccc([N+](=O)[O-])cc1,–,inactive
CC1CCc2c(c3ccccc3[nH]c2=O)O1 (stereo not given),1.73,–
Cc1csc2nc(COC(=O)c3ccccc3NC(=O)c3ccccc3Cl)cc(=O)n12,–,11.6 µM (active)
O=C(c1cnccn1)N1CCC[C@@]2(CCN(Cc3ccncc3)C2)C1,1.51,–
C/C(=N\NC(=O)c1nc(C)cc(C)n1)c1ccccc1,-13.8,–
COC(=O)c1ccc(NC(=O)CSc2nnc(C3CC3)n2C)cc1,-18.5,–
CC(C)c1ccc(NS(=O)(=O)c2ccc3[nH]cc(C(=O)NC4CCCC4)c(=O)c3c2)cc1,-18,–
